PubChem BioAssay (Tox21)
Results filed as inconclusive are left out. Active and inactive are the calls of the source. Unless noted, calls follow the shape of the dose curve; as a rule, active = well fitted curve in the direction sought with a large enough effect in the repeat runs; inconclusive = weak or mixed curves; inactive = no such curve, though single readings can be large; an effect the other way counts as inactive or inconclusive.

Key:
[1] = qHTS assay to identify small molecule agonists of the androgen receptor (AR) signaling pathway in the presence of an antagonist - cell viability counter screen (AID 1259379);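 also: MDA-kb2 human breast cancer cells carrying an MMTV luciferase reporter; series mostly up to about 92 µM; % is scaled to controls: 0 for no effect and ±100 for the full control effect; nearly all actives have a fitted effect of over 25% in size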
In short: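 Each compound was tested at 15 concentrations on MDA-kb2 cells in the presence of 3.0uM nilutamide. Viability was measured by CellTiter-Fluor fluorescence after a 16 hr incubation at 37C in a CO2-free atmosphere.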

[2] = qHTS assay to identify small molecule agonists of the estrogen receptor beta (ER-beta) signaling pathway - cell viability counter screen (AID 1259380); also: nearly all actives have a fitted effect of over 30% in size; also: potency is read from the fitted curve at half-maximal effect
In short: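 Compounds dissolved in DMSO were pin-transferred onto ER-beta-UAS-bla HEK293T cells that had settled 6 hr, and exposure ran 16 hr at 37C. Following the reporter read, CellTiter-Glo luminescence after 30 min at room temperature indicated cytotoxicity.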

[3] = target: Androgen receptor (Homo sapiens) (UniProt P10275); assay: qHTS assay to identify small molecule agonists of the androgen receptor (AR) signaling pathway in the presence of an antagonist (AID 1259381; calls by dose curve; also: % is scaled to controls: 0 for no effect and ±100 for the full control effect; nearly all actives have a fitted effect of over 15% in size)
In short: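 Plated MDA-kb2 cells (3,000/well) were pre-incubated 5hr, given nilutamide (3.0uM final) or buffer, then dosed with compounds in DMSO at 15 concentrations. Luciferase activity was quantified by luminescence after 16hr at 37C.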

[4] = qHTS assay to identify small molecule antagonists of the estrogen receptor beta (ER-beta) signaling pathway - cell viability counter screen (AID 1259382); also: nearly all actives have a fitted effect of over 55% in size; also: potency is read from the fitted curve at half-maximal effect
In short: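 CellTiter-Glo ATP luminescence measured after the LiveBLAzer read in the same wells; ER-beta-UAS-bla HEK293T cells, 16 hr compound treatment with 1nM 17-beta-estradiol agonist at 37C, 5% CO2.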

[5] = target: Estrogen receptor (Homo sapiens) (UniProt P03372); assay: qHTS assay to identify small molecule agonists of the estrogen receptor alpha (ER-alpha) signaling pathway in the presence of an antagonist (AID 1259383; calls by dose curve; also: top concentration of the series differs between compounds; % is scaled to controls: 0 for no effect and ±100 for the full control effect; nearly all actives have a fitted effect of over 15% in size)
In short: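 Luminescent ERE-luciferase reporter, VM7Luc4E2 cells (endogenous ER-alpha); 10.0nM ICI-182,780 final; 15-point compound titration; 22hr at 37C; ONE-Glo, 30min RT.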

[6] = qHTS assay to identify small molecule agonists or antagonists of the thyroid stimulating hormone receptor (TSHR) signaling pathway - wild type cell line counter screen (AID 1259384; calls by dose curve; also: % is scaled to controls: 0 for no effect and ±100 for the full control effect)
In short: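 Wild-type Hek293 cells, 800/well, 18 h at 37C, then compound with Ro20-1724 for 30 min RT. cAMP by HTRF (cAMP-d2/anti-cAMP cryptate), 1 h RT, fluorescence read. 15 concentrations, triplicates.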

[7] = target: Thyrotropin receptor (Homo sapiens) (UniProt P16473); assay: qHTS assay to identify small molecule antagonists of the thyroid stimulating hormone receptor (TSHR) signaling pathway (AID 1259385; calls by dose curve; also: % is scaled to controls: 0 for no effect and ±100 for the full control effect; nearly all actives have a fitted effect of over 20% in size)
In short: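 TSHR-HEK293 cells (800/well) plated 18 h, then compounds with Ro20-1724 and TSH at 1.5 ng/mL final, 30 min at room temperature. cAMP quantified by HTRF (cAMP-d2/anti-cAMP-cryptate, 1 h); 15 concentrations in triplicate.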

[8] = qHTS assay to identify small molecule agonists of the estrogen receptor alpha (ER-alpha) signaling pathway in the presence of an antagonist - cell viability counter screen (AID 1259386);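 also: series mostly up to about 92 µM; cells exposed to compounds for 22 h at 37 °C before the viability read; % is scaled to controls: 0 for no effect and ±100 for the full control effect; nearly all actives have a fitted effect of over 30% in size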
In short: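 Using estrogen-depleted VM7Luc4E2 cells, the 15-concentration compound series was applied together with 10.0nM ICI-182,780 and incubated 22hr at 37C/5% CO2. Cell viability was then scored by CellTiter-Fluor.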

[9] = target: Progesterone receptor (Homo sapiens) (UniProt P06401); assay: qHTS assay to identify small molecule agonists of the progesterone receptor (PR) signaling pathway (AID 1346784; calls by dose curve; also: % is scaled to controls: 0 for no effect and ±100 for the full control effect; nearly all actives have a fitted effect of over 30% in size)
In short: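 Beta-lactamase reporter read-out: after 16 hr compound treatment at 37C and a further 2 hr at room temperature with LiveBLAzer B/G FRET substrate, fluorescence was measured in PR-UAS-bla HEK 293T cells grown in 2% charcoal-stripped serum.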

[10] = target: Progesterone receptor (Homo sapiens) (UniProt P06401); assay: qHTS assay to identify small molecule antagonists of the progesterone receptor (PR) signaling pathway (AID 1346795; active = well fitted inhibition curve with a large enough effect in the signal ratio in the repeat runs, not every such curve was filed as active; the % refers to the signal ratio; also: potency is read from the fitted curve at half-maximal effect)
In short: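 Read-out is fluorescence from the LiveBLAzer B/G FRET substrate, cleaved by a UAS-controlled beta-lactamase in PR-UAS-bla HEK293T cells after 16 hr exposure to compound plus 1 nM promegestone (final), followed by 2 hr at room temperature.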

[11] = qHTS assay to identify small molecule antagonists of the progesterone receptor (PR) signaling pathway - cell viability counter screen (AID 1346798); also: nearly all actives have a fitted effect of over 50% in size; also: potency is read from the fitted curve at half-maximal effect
In short: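 HEK293T PR-UAS-bla, 2% charcoal-stripped FBS; 4 hr pre-plate; cpd + R5020, 16 h 37C; LiveBLAzer read first; then CellTiter-Glo 30 min RT, luminescence.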

[12] = qHTS assay to identify small molecule agonists of the progesterone receptor (PR) signaling pathway - cell viability counter screen (AID 1346799; calls by dose curve; also: % is scaled to controls: 0 for no effect and ±100 for the full control effect; nearly all actives have a fitted effect of over 45% in size)
In short: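 Luminescence from CellTiter-Glo, added after the beta-lactamase FRET read in the same wells, gave cytotoxicity in PR-UAS-bla HEK293T cells treated with compounds for 16 hr at 37C.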

[13] = qHTS assay to identify small molecule antagonists of the TGF-beta/Smad signaling pathway - cell viability counter screen (AID 1346824); also: % is scaled to controls: 0 for no effect and ±100 for the full control effect; nearly all actives have a fitted effect of over 50% in size
In short: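 SBE-bla HEK 293T cells, incubated overnight, then compound plus 0.25 ng/mL TGF-beta1 (stock added) for 5 hr at 37 C. Viability was read in the same wells by CellTiter-Glo luminescence after 30 min at room temperature.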

[14] = qHTS assay to identify small molecule agonists of the TGF-beta/Smad signaling pathway - cell viability counter screen (AID 1346829); also: top concentration of the series differs between compounds; % is scaled to controls: 0 for no effect and ±100 for the full control effect; nearly all actives have a fitted effect of over 45% in size
In short: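 CellTiter-Glo luminescence readout; SBE-bla HEK 293T cells, overnight plating, compound 5 hr at 37 C/5% CO2, then bla substrate 2 hr RT, then CellTiter-Glo 30 min RT.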

[15] = qHTS assay to identify small molecule agonists of the TGF-beta/Smad signaling pathway (AID 1346859; active = well fitted activation curve with a large enough effect in the signal ratio in the repeat runs, not every such curve was filed as active; the % refers to the signal ratio; also: series mostly up to about 77 µM; % is scaled to controls: 0 for no effect and ±100 for the full control effect)
In short: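 SBE-bla HEK 293T, 4,000 cells/well, plated o/n; cpd in DMSO, 5 hr, 37 C/5% CO2; B/G FRET substrate 2 hr RT; ex 405, em 460/530 nm.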

[16] = Human pregnane X receptor (PXR) small molecule agonists, qHTS cell viability counter screen (AID 1346977); also: % is scaled to controls: 0 for no effect and ±100 for the full control effect; nearly all actives have a fitted effect of over 50% in size
In short: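 PXR-Luc HepG2, 2,000 cells/well, 5% charcoal-stripped FBS; 5hr settle; cpd 24hr, 37C/5% CO2; CellTiter-Fluor at 23hr, read 1hr later (fluorescence).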

[17] = target: Thyrotropin-releasing hormone receptor (Homo sapiens) (UniProt P34981); assay: qHTS assay to identify small molecule antagonists of the thyrotropin-releasing hormone receptor (TRHR) signaling pathway (AID 1346877; active = well fitted inhibition curve with a large enough effect in the repeat runs, not every such curve was filed as active; also: series mostly up to about 51 µM; % is scaled to controls: 0 for no effect and ±100 for the full control effect)
In short: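 Calcium signal in dye-loaded TRHR/HEK293 cells; compounds added 5 min before TRH (1 nM final); fluorescence monitored 3 min at 1 s steps.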

[18] = target: Thyrotropin-releasing hormone receptor (Homo sapiens) (UniProt P34981); assay: qHTS assay to identify small molecule agonists of the thyrotropin-releasing hormone receptor (TRHR) signaling pathway (AID 1346891; calls by dose curve; also: series mostly up to about 58 µM; % is scaled to controls: 0 for no effect and ±100 for the full control effect)
In short: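 Intracellular calcium rise, read as fluorescence every second for 3 min, served as the agonist signal in dye-loaded HEK293 cells expressing TRHR; each compound ran at 15 concentrations in triplicate.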

[19] = target: Estrogen receptor beta (Homo sapiens) (UniProt Q92731); assay: qHTS assay to identify small molecule antagonists of the estrogen receptor beta (ER-beta) signaling pathway (AID 1259378; active = well fitted inhibition curve with a large enough effect in the signal ratio in the repeat runs, not every such curve was filed as active; the % refers to the signal ratio; also: potency is read from the fitted curve at half-maximal effect)
In short: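 ER-beta-UAS-bla HEK293T cells in 2% charcoal-stripped FBS medium treated with compound plus 1nM final 17-beta-estradiol for 16 hr at 37C. Beta-lactamase reporter read by FRET substrate fluorescence after 2 hours at room temperature.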

Chain of Estrogen receptor beta (Homo sapiens) (Q92731 whole entry, looked up): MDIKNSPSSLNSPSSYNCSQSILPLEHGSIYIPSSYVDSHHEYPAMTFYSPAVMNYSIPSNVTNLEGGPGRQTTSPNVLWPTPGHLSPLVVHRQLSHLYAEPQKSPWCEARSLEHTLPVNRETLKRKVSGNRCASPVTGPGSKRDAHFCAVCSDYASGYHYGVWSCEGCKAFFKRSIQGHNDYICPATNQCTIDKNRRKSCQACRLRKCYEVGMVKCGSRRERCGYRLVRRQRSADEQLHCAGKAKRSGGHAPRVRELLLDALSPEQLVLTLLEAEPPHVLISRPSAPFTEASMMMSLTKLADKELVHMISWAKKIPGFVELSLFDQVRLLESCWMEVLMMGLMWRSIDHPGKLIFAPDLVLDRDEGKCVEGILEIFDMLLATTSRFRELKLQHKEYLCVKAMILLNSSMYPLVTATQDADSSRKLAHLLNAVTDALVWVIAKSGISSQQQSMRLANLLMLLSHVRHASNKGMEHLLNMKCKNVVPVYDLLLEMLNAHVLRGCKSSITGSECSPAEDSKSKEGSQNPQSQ
Chain of Thyrotropin receptor (Homo sapiens) (P16473 whole entry, looked up): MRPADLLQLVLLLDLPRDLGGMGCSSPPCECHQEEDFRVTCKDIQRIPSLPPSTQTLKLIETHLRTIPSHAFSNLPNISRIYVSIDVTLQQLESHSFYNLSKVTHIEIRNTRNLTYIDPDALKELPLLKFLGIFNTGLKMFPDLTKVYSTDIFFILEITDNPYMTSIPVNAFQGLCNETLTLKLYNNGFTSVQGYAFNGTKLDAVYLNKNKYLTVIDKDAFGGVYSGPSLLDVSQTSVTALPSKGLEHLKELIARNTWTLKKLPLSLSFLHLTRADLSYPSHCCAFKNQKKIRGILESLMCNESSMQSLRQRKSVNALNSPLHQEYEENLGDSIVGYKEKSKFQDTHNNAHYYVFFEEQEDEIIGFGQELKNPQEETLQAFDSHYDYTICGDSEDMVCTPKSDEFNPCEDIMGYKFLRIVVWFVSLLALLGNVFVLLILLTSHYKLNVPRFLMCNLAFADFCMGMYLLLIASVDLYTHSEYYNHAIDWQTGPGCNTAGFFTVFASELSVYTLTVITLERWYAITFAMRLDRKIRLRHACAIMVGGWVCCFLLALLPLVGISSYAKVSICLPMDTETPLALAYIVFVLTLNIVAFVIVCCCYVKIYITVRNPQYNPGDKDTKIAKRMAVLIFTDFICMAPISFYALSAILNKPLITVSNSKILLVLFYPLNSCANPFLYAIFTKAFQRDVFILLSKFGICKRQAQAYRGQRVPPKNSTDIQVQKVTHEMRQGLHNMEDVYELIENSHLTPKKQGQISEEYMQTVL
Chain of Estrogen receptor (Homo sapiens) (P03372 whole entry, looked up): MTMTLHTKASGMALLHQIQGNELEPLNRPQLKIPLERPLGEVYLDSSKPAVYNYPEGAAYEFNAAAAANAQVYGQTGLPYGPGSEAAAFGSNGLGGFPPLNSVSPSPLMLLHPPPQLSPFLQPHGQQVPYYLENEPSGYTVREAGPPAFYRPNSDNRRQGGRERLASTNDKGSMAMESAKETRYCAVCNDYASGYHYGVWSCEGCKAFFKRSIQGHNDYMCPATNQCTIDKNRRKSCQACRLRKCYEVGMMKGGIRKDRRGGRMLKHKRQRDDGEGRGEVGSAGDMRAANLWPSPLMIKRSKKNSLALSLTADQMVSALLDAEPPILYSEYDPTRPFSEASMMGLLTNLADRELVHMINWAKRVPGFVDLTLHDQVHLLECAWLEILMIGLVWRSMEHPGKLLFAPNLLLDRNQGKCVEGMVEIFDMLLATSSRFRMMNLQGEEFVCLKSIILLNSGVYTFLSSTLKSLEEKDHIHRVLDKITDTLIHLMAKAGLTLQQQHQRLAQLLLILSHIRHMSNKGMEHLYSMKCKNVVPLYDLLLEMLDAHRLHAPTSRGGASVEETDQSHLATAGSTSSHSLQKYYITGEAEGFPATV
Chain of Androgen receptor (Homo sapiens) (P10275 whole entry, looked up): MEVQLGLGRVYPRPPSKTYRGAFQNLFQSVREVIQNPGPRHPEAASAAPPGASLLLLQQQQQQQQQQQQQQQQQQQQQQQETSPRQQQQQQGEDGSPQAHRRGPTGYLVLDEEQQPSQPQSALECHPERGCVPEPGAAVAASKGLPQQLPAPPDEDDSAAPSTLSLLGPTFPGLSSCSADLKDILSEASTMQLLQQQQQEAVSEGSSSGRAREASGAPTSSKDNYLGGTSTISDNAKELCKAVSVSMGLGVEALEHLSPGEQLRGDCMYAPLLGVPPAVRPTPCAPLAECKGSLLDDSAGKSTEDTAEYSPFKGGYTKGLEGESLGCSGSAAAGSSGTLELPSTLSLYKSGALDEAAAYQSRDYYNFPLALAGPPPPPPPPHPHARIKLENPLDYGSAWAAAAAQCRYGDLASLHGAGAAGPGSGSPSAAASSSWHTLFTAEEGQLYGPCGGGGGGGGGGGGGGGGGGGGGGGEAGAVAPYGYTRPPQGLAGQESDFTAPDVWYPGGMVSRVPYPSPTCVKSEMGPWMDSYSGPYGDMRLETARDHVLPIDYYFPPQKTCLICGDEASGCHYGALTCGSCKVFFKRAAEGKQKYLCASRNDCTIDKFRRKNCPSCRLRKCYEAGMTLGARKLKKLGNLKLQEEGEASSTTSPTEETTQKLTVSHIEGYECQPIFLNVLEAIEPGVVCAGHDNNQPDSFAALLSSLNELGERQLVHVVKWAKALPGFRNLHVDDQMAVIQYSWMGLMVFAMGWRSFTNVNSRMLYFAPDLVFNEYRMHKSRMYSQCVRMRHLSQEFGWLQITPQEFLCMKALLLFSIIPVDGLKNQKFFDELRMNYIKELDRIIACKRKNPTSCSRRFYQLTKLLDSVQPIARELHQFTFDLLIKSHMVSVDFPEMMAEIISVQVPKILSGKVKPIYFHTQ
Chain of Thyrotropin-releasing hormone receptor (Homo sapiens) (P34981 whole entry, looked up): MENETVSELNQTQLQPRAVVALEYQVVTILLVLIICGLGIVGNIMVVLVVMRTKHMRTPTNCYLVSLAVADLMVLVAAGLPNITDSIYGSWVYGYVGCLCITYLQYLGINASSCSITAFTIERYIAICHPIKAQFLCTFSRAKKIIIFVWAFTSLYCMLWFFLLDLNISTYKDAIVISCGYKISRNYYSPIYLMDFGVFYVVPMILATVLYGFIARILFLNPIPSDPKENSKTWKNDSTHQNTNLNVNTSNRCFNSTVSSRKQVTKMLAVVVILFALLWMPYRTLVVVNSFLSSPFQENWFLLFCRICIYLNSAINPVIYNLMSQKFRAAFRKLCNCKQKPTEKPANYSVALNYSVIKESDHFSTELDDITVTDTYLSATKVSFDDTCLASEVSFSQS
Chain of Progesterone receptor (Homo sapiens) (P06401 whole entry, looked up): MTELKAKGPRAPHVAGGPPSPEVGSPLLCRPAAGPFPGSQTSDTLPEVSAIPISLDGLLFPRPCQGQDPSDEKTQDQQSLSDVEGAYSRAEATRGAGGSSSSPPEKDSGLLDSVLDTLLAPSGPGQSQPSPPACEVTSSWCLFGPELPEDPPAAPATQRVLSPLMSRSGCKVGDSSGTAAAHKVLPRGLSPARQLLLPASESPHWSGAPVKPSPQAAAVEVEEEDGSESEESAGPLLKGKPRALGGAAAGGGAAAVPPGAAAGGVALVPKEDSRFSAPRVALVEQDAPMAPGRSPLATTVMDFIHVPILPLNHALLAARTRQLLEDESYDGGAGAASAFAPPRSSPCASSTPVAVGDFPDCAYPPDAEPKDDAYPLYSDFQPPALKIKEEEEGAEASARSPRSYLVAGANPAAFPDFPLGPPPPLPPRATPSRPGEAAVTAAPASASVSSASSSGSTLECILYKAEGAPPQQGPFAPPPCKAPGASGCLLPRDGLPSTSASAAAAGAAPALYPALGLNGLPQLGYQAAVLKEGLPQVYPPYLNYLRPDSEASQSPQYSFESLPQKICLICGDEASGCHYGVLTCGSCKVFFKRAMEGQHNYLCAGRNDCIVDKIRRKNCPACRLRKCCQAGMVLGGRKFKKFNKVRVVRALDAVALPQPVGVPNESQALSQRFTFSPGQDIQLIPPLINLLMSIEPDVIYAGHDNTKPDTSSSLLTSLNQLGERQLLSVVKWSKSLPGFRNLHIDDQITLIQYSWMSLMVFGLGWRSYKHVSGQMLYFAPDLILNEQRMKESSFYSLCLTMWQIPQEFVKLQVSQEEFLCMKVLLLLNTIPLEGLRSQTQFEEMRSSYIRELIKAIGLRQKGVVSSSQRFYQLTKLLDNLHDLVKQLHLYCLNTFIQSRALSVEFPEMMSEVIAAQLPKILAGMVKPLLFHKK

c1ccc(Sc2ccccc2)cc1
inactive: Potency [1] | Potency [2] | Potency [3] | Potency [4] | Potency [5] | outcome [6] | Potency [7] | Potency [8] | outcome [9] | Potency [10] | Potency [11] | Potency [12] | Potency [13] | Potency [14] | Potency [15] | Potency [16]

CCCSS/C(CCO)=C(\C)N(C=O)Cc1cnc(C)nc1N
active: Potency [2] 26.6 µM
inactive: Potency [1] | Potency [3] | Potency [4] | Potency [5] | outcome [6] | Potency [7] | Potency [8] | outcome [9] | Potency [10] | Potency [11] | Potency [13] | Potency [14] | Potency [15] | Potency [17] | Potency [18]

S=C(SSSSSSC(=S)N1CCCCC1)N1CCCCC1
inactive: activity change, negative = cytotoxicity [1] -6.95% [at 19 µM] | activation [5] 7.24% [at 19 µM] | activation [9] 0.512% [at 19 µM] | viability change, negative = cytotoxic [13] 17.4% [at 15.8 µM] | activity change, negative = cytotoxicity [14] -0.13% [at 15.8 µM] | activation [15] 10.4% [at 15.8 µM] | activity, negative = inhibition [17] -6.79% [at 10.5 µM] | activation [18] 4.08% [at 11.8 µM] | activity change, negative = cytotoxicity [16] 0.702% [at 19 µM]
active: Potency [19] 13.4 µM | Potency [10] 13.4 µM

C=C[C@](C)(O)CC[C@@H]1[C@@]2(C)CCCC(C)(C)[C@@H]2CC[C@@]1(C)O
active: Potency [19] 27.3 µM | Potency [2] 48.6 µM | Potency [4] 61.1 µM
inactive: Potency [5] | outcome [6] | Potency [7] | Potency [8] | Potency [14] | Potency [15]

C=C1C(C)(C)[C@@]2(Cl)C(Cl)[C@]1(Cl)C(Cl)(Cl)C2(Cl)Cl (some centres not stated)
inactive: Potency [3] | Potency [5] | outcome [6] | Potency [7] | Potency [13] | Potency [14] | Potency [15]
active: Potency [19] 30.1 µM | Potency [2] 60 µM | Potency [11] 67.3 µM
